Experimental data as given in ChEMBL document CHEMBL4513149, “CO-ADD screening of MMV (CH) - MMV compounds” (2021).
Potency and affinity values are given separately.

What was measured:
Klebsiella pneumoniae = conditions: Concentration 20 uM; ASSAY_TEST Inhibition of Bacterial Growth; detection method Absorption (OD600); MEDIA CAMHB; plate type 384well; NBS; CORNING #3640; time 18 hr
Candida albicans = conditions: 20 µM
Cryptococcus neoformans = conditions: Concentration 20 uM; ASSAY_TEST Inhibition of Fungal Growth; detection method Resazurin; Absorption (OD600-OD570); plate type 384well; NBS; CORNING #3640

| Structure (SMILES) | Inhibition (Klebsiella pneumoniae) | Inhibition (Candida albicans) | Inhibition (Cryptococcus neoformans) |
| --- | --- | --- | --- |
| CCc1nc2ccc(C(=O)NCc3ccc4c(c3)OCO4)cn2c1N(C)Cc1cccs1 | 5.86% | 3.04% | -6.4% |
| CC(C)(C)n1nc(Cc2ccc(F)c(Cl)c2)c2c(N)ncnc21 | 9.52% | 4.75% | -6.05% |
| CC(C)(C)c1cc(C(=O)Nc2cccnc2)cc(C(=O)Nc2cccnc2)c1 | 16.7% | 3.35% | -7.29% |
| O=C(c1cc2ccccc2o1)N1CCN(Cc2ccc3c(c2)OCO3)CC1 | 9.23% | -0.54% | -15.32% |
| c1coc(CNc2nc(N3CCCCC3)nc3ccccc23)c1 | 7.9% | 4.06% | -16.26% |
| COc1cc(-c2cc(-c3ccc(S(C)(=O)=O)cc3)cnc2N)ccc1O | 7.56% | 3.91% | -7.2% |
| O=C(NCc1ccoc1)N1CCN(Cc2ccc3c(c2)OCO3)CC1 | 7.21% | 2.46% | 10.58% |
| COc1cccc(OC)c1C(=O)Nc1ccc(Cl)c(-c2nc3ccccc3s2)c1 | 2.41% | 4.58% | -8.77% |
| Clc1cccc(CO[C@H]2CCc3ccccc3[C@@H]2n2ccnn2)c1 | 8.29% | 10.9% | -3.55% |
| OCCc1ccc(Nc2nccc(-c3nnc4ccccn34)n2)cc1 | 15.28% | 3.06% | -9.75% |
| Clc1ccc(Cl)c(CO[C@H]2CCCC[C@@H]2n2ccnc2)c1 | 15.52% | 2.99% | 2.84% |
| CC(C(=O)Nc1ccc2oc(-c3ccncc3)nc2c1)c1ccccc1 (stereo not drawn) | 10.68% | 3.28% | -12.41% |
| O=C(c1ccc(NCCO)cc1)C1C[C@H]1c1ccc(Cl)cc1 (stereo partly drawn) | 5.98% | 6.88% | 2.16% |
| O=C(Nc1ccccc1-c1nc2c(C(=O)O)cccc2o1)c1ccccc1 | 1.94% | 5.59% | -2.58% |
| c1ccc(Oc2ccc(-c3cc(N4CCOCC4)[nH]n3)cc2)cc1 | 8.77% | 5.83% | -7.11% |
| CC1CCCN(C(=O)C(C)Nc2cc(Cl)ccc2N2CCOCC2)C1 (stereo not drawn) | 10.27% | 5.64% | -4.76% |
| Cc1ccccc1C(=O)N1N=C(Nc2ccccc2)SC1(C)C | 6.87% | 4% | -7.29% |
| COc1cc(CN2CCC3(C=Cc4ccccc43)CC2)cc2c1OCO2 | -1.15% | -0.19% | -8.59% |
| Cl.O=C(Nc1ccc(N2CCNCC2)nc1)c1oc(-c2ccccc2)nc1C(F)(F)F | 2.54% | 2.72% | -3.82% |
| c1ccc(Oc2ccc(-c3cncc(-c4ccc5[nH]ccc5c4)n3)cc2)cc1 | 5.9% | 4.38% | -8.14% |
| C[C@]1(O)C[C@@H](c2nc(-c3ccc4ccc(-c5ccccc5)nc4c3)c3c(N)nccn32)C1 [LINSITINIB] | 12.51% | 8.51% | -8.41% |
| CS(=O)(=O)c1ccccc1C(=O)N(Cc1ccccc1)c1ccccc1 | 9.63% | 3.84% | -8.51% |

| Structure (SMILES) | Inhibition (Klebsiella pneumoniae) | Inhibition (Candida albicans) | Inhibition (Cryptococcus neoformans) |
| --- | --- | --- | --- |
| CCC(NC(=O)c1ccccc1NC(=O)c1ccc(C)cc1)C(=O)OC (stereo not drawn) | 8.73% | 4.2% | -3.77% |
| CS(=O)(=O)N1CCC(Cn2nc(Cc3cccc4ccccc34)c3c(N)ncnc32)CC1 | 11.77% | 2.39% | -6.98% |
| O=C(NC1CC1)c1ccc(N2CCOc3ccc(Cl)cc32)s1 | 15.81% | 6.64% | 31.76% |
| c1ccc(Oc2ccc(-c3cc(C4CCOCC4)[nH]n3)cc2)cc1 | 16.38% | 7.75% | 0.97% |
| NCCC(O)C(=O)N[C@@H]1C[C@H](N)[C@@H](OC2O[C@H](CN)[C@@H](O)[C@H](O)[C@H]2O)[C@H](O)C1OC1O[C@H](CO)[C@@H](O)[C@H](N)[C@H]1O.O=S(=O)(O)O.O=S(=O)(O)O (stereo partly drawn) | 11.78% | 2.46% | -2.57% |
| N#Cc1ccc(-c2cnc(N)c(-c3ccc(C(N)=O)cc3)n2)cc1 | 16.03% | 4.25% | -3.91% |
| Cc1cccc(-c2nc(Nc3ccncn3)c3sccc3n2)n1 | 15.76% | 3.59% | 61.44% |
| Cc1ccc(-c2nc(CN(Cc3ccccn3)C(C)C)cs2)o1 | 14.74% | 5.03% | -5.74% |
| CCOC(=O)c1cc(-c2csc(Nc3c(C)cc(C)cc3C)n2)on1 | 16.59% | 2.27% | -12.46% |
| CCCCOC(=O)Nc1cc2nc(C3CCCCC3)[nH]c2cc1N1CCCC1 | 3.91% | 3.13% | -8.19% |
| O=C(NC1CC1)c1ccc(CSCc2ccccc2Cl)o1 | 1.21% | 7.77% | -0.4% |
| COc1ccc(Oc2ccc([C@@H](C)N(C)c3ncc4c(N)nc(N)nc4n3)cc2)cc1 | 18.87% | 5.99% | -6.67% |
| Nc1ncc(-c2ccc(C(F)(F)F)nc2)cc1-c1ccc(C(F)(F)F)nc1 | -7.95% | 5.26% | -5.78% |
| COc1ccc(C2=NCCN2)cc1-c1cn(-c2cccc(C3=NCCN3)c2)nn1.O=C(O)C(F)(F)F.O=C(O)C(F)(F)F | 17.32% | 2.35% | -2.18% |
| Cc1cc(NCC(C)C)c2[nH]nc(-c3ccccc3)c2n1 | 16.32% | 0.11% | -5.87% |
| Cc1nc(-c2ccccn2)nc(NCCc2ccc(S(C)(=O)=O)cc2)c1Cl | 10.15% | 4.79% | 2.36% |
| CN1CCN(S(=O)(=O)c2ccc(-c3ccc4c(Nc5ccc6nn[nH]c6c5)ccnc4c3)cc2)CC1 | 5.15% | 4.6% | -7.38% |
| Cc1ccc(-c2cc(C(=O)Nc3cccnc3)c3cc(Br)ccc3n2)cc1 | 15.62% | 4.34% | -8.45% |
| CC(C)(C)n1nc(-c2ccccc2)c2c(N)ncnc21 | 1.67% | 1.46% | -15.8% |
| Cc1cc(C(=O)Nc2cnn(Cc3ccc(Cl)cc3Cl)c2)no1 | -11.81% | 11.5% | -4.75% |
| FC(F)(F)c1ccc(N(c2cccnc2)C2CCN(c3ccc(C(F)(F)F)cn3)CC2)cc1 | 14.96% | 2.59% | -3.19% |
| Cc1noc(C)c1C(=O)N1CCCC(c2[nH]c3c(C)cccc3c2-c2ccncc2)C1 (stereo not drawn) | 18.77% | 4.29% | -7.96% |

| Structure (SMILES) | Inhibition (Klebsiella pneumoniae) | Inhibition (Candida albicans) | Inhibition (Cryptococcus neoformans) |
| --- | --- | --- | --- |
| N#Cc1nc(-c2ccccc2)oc1S(=O)(=O)c1ccc(Cl)cc1 | -0.86% | 3.69% | -7.91% |
| Cc1noc(C)c1COc1cccc(C(=O)N=c2[nH]cccc2C)c1 | 14.67% | 1.92% | -9.25% |
| CN1CCC(c2cc(-c3ccncc3)c(-c3ccc(F)cc3)[nH]2)CC1 | 5.43% | 0.45% | 8.69% |
| O=C(OCc1ccccc1)N1CCC(c2cc(-c3ccncc3)c(-c3ccc(F)cc3)[nH]2)CC1 | 6.24% | 3.85% | -11.48% |
| CC(=O)N1CCc2cc3nc(C)cc(C)c3cc21 | 14.03% | 4.19% | -7.03% |
| CCc1nc2ccc(Cl)cn2c1C(=O)NCc1ccc(N2CCC(c3ccc(OC(F)(F)F)cc3)CC2)cc1 [TELACEBEC] | 18.33% | 2.34% | -3.29% |
| O=C(Nc1nc(-c2ccccn2)cs1)c1cncn1-c1ccccc1 | 11.31% | 1.74% | -8.18% |
| CCN(CC)CCCN1CCN(C(=O)c2cccc(-c3noc(C(F)(F)F)n3)c2)CC1 | 3.68% | 1.48% | -3.47% |
| COc1ccc(-c2nnc3ccc(-c4cccc(C(C)C)c4)cn23)cc1OC | -10.87% | 15% | -9.03% |
| COC(=O)c1c(NC(=O)c2cc3ccccc3oc2=O)sc2c1CCN(Cc1ccccc1)C2 | 12.75% | 2.23% | -2.1% |
| CC(C)(CN)c1nc(-c2ccc(Cl)c(O)c2)c(-c2ccnc(N)n2)[nH]1.O=C(O)C(F)(F)F.O=C(O)C(F)(F)F | 15.34% | 2.09% | -6.49% |
| CC(C)(C)CN1C(=O)C(c2ccccc2)(c2ccccc2)N=C1N | 14.16% | 3.38% | 1.98% |
| N=C(N)c1ccc(-c2cc(-c3ccccc3)on2)cc1 | 18.39% | 3.34% | -9.38% |
| CCc1ccc([C@@H]2C[C@H](C(F)(F)F)n3ncc(C(=O)NCc4ccc(OC)cc4)c3N2)cc1 | 2.88% | 5.42% | -1.28% |
| Cc1ccc(NC(=O)c2nc[nH]c2C(=O)Nc2nc3ccccc3[nH]2)c(C)c1 | 13.9% | 23.3% | -8.94% |
| CC(C)(C)OC(=O)N1CCN(c2cc(-c3ccc(Oc4ccccc4)cc3)n[nH]2)CC1 | 20.96% | 5.58% | -7.43% |
| CCCn1c(CNc2ccccc2O)nc2ccccc21 | 12.8% | -0.42% | -15.95% |
| CC1(COc2ccc(N3CCC(Oc4ccc(OC(F)(F)F)cc4)CC3)cc2)Cn2cc([N+](=O)[O-])nc2O1 (stereo not drawn) | 19.71% | 20.4% | -2.75% |
| CC(C)(C)c1ccc(N[C@@H]2CCCC[C@H]2NC(=O)c2ccco2)cc1 | -12.61% | 5.24% | -2.08% |
| Nc1ncc(-c2cn[nH]c2)cc1-c1nc2cc(Cl)cnc2[nH]1 | 5.89% | 4.36% | -3.87% |
| O=C(NCc1nnc2n1CCCCC2)c1ccc(-c2ccc(F)cc2)o1 | 6.05% | 3.81% | 6.1% |
| Cc1ccc(S(=O)(=O)N2CCN(C(=O)c3cc(-c4ccccc4)n[nH]3)CC2)cc1 | -15.32% | 6.95% | -7.39% |
